Where “and” joins values, the source holds several entries; their conditions need not be identical. Equal entries are not always repeated. Calls of active or inactive are those of the source.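 Rule for the calls, unless noted: active = thallium flux through the channel raised or lowered by more than 3 SD from vehicle-only wells, actives on both sides; inactive = the rest.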 Non-standard residues stand in square brackets, D forms with d. Residues, ends and D or L forms follow the SMILES beside them. pGlu = O=C1CC[C@@H](C(=O)O)N1; Thz = O=C(O)[C@@H]1CSCN1
Assays:
[1] = liver-stage malaria parasite growth inhibition, primary screen, cell-based, HepG2, luciferase luminescence, HepG2 viability (AID 624349; in the data active = parasite load remaining mostly below about 12%, no sharp cut-off; inactive = mostly above about 10%;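 note: 100% = mean of DMSO negative control wells on the same plate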); details: P. berghei liver stage in HepG2, luciferase luminescence, concentration not given here; parasite load remaining: stronger effect = lower value; viability: measured here: HepG2 viability without parasites
[2] = Cy5 fluorescence interference with SSB-bound oligo, artefact control for HCV NS3 helicase inhibitor project, biochemical, NIH Clinical Collection, E. coli SSB (AID 743268; call rule not given here)
[3] = system: Hepatitis C virus NS3 helicase; assay: HCV NS3 helicase inhibitors, primary screen, biochemical, fluorescence polarization, NIH Clinical Collection (AID 743270; call rule not given here); details: NS3 helicase binding to Cy5-dT15 DNA, stronger effect = higher value, concentration not given here
[4] = molecular target: Single-stranded DNA-binding protein (Escherichia coli (strain K12)) (UniProt P0AGE0); assay: E. coli SSB displacement from DNA, counter-screen for HCV NS3 helicase inhibitor project, biochemical, fluorescence polarization, NIH Clinical Collection (AID 743271; in the data active = inhibition above about 28%); details: stronger effect = higher value, concentration not given here
[5] = fluorescence interference in NS3h assay format, artefact control for HCV NS3 helicase inhibitor project, biochemical, NIH Clinical Collection (AID 743272; call rule not given here;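 note: HCV NS3 helicase with a Cy5 labelled single stranded DNA probe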); details: fluorescence interference counterscreen, stronger effect = lower value
[6] = modulation of C. elegans fzo-1 (AID 1259413; call rule not given here;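 note: fzo-1 mutant C. elegans worms in liquid wells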); details: C. elegans fzo-1 modulator screen, mean read-out; stronger effect = higher value
[7] = differential killing of epithelial or mesenchymal cells, primary screen, imaging, PC-3E GFP, TEM4-18 mCherry, co-culture (AID 1345086;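 active = compounds killing one labelled cell type while sparing the other, by normalised counts and ratio limits, not self-fluorescent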;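 for all read-outs here: cells exposed to compound for 72 h before imaging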;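 for red/green cell ratio (normalised): normalised mesenchymal count divided by normalised epithelial count so high means epithelial killing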); details: imaging cell counts, at 1 µM; for red/green cell ratio (normalised): actives lie on both sides, counts scaled to control wells, 1 = unselective
[8] = survival rescue of mitochondrial mutant cells in low glucose, primary screen, MELAS cybrids, Rieske KO mouse fibroblasts, CellTiter-Glo (AID 1508586;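 active = mean z-score across replicates of 1.96 or higher in either the MELAS or the Rieske mutant cell line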;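 note: z relative to plate mean and SD of compound and empty wells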)
F380Y = assay: modulators of BK channel variants, profiling panel, selectivity assay, cell-based, U2OS BacMam, thallium flux, beta subunits (AID 1259406); details: at 30 µM;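 note: initial slope of Thallos dye fluorescence rise after thallium is added; log ratio against the mean of 0.3% DMSO vehicle wells on the same plate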
F380Y/beta1 = assay: as above; details: at 30 µM
F380Y/beta2Delta = assay: as above; details: at 30 µM
F380Y/beta4 = assay: as above; details: at 30 µM
[9] = molecular target: Calcium-activated potassium channel subunit alpha-1 (Homo sapiens) + Leucine-rich repeat-containing protein 26 (Homo sapiens) (UniProt Q12791+Q2I0M4); assay: as above; details: F380Y/Slo1WT/gamma1, at 30 µM
Chain of Calcium-activated potassium channel subunit alpha-1 (Homo sapiens) + Leucine-rich repeat-containing protein 26 (Homo sapiens) (Q2I0M4 whole entry, looked up, one chain of several): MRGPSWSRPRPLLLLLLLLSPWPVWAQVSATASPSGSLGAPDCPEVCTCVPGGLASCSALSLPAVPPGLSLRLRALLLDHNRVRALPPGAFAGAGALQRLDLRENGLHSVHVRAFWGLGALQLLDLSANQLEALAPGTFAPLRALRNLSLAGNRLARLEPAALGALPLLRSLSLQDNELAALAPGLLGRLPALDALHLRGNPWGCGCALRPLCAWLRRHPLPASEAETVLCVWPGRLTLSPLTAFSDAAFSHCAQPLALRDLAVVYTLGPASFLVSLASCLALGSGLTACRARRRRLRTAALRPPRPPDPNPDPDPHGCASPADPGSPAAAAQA

R275C = assay: as above; details: at 30 µM
R275C/beta1 = assay: as above; details: at 30 µM
R275C/beta2Delta = assay: as above; details: at 30 µM
R275C/beta4 = assay: as above; details: at 30 µM
R275C/Slo1WT/beta2 = assay: as above; details: at 30 µM
[10] = sensitizers of A549 cells to miR-34 induction, primary screen, imaging, A549 dox-inducible miR-34, nuclei and caspase counts (AID 1347080;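 active = compounds whose cell count with miR-34 switched on is under 0.7 times the count with it off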); details: A549 miR-34 inducible, Hoechst nuclei count, 48 h
[11] = ovarian cancer cell viability with rucaparib, profiling panel, oncology-focused library, rucaparib conditional (AID 1508598;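 active = normalized viability below 100% at a tested concentration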); details: patient-derived ovarian cancer cells, CellTiter-Glo viability, 144 h, stronger effect = lower value
[12] = measured here: epithelial PC-3E GFP cell survival
[13] = measured here: mesenchymal TEM4-18 mCherry cell survival
[14] = MELAS cybrid survival, CellTiter-Glo 48 h, stronger effect = higher value
[15] = Rieske KO mouse fibroblast survival, CellTiter-Glo 72 h
[16] = stronger effect = lower value, cell number ratio, induced over uninduced
[17] = measured here: relative caspase fold change +Dox/-Dox
[18] = measured here: total cells with miR-34 induction, stronger effect = lower value
[19] = measured here: total cells without miR-34 induction

O=C1CC[C@@H](C(=O)N2CSC[C@H]2C(=O)O)N1 ([pGlu]-[Thz]-OH)
0.97: normalised cell number [7, 12]
115%: viability [1]
inactive: parasite load remaining [1] 123% | fluorescence ratio [2] 1 | inhibition [3] 5.94% | inhibition [4] 3.75% | fluorescence ratio [5] 0.96 | mean signal [6] 225 | red/green cell ratio (normalised) [7] 0.96 | z-score [8, 14] 0.585 | log fold change Tl+ flux (F380Y) -0.0365 | log fold change Tl+ flux (F380Y/beta1) 0.0192 | log fold change Tl+ flux (F380Y/beta2Delta) 0.00122 | log fold change Tl+ flux (F380Y/beta4) 0.0189 | log fold change Tl+ flux [9] -0.0423 | log fold change Tl+ flux (R275C) -0.0391 | log fold change Tl+ flux (R275C/beta1) -0.0174 | log fold change Tl+ flux (R275C/beta2Delta) -0.0226 | log fold change Tl+ flux (R275C/beta4) -0.00158 | log fold change Tl+ flux (R275C/Slo1WT/beta2) -0.0454
-0.48: z-score [8, 15]
0.93: normalised cell number [7, 13]

CNCC[C@H](Oc1cccc2ccccc12)c1cccs1
active: log fold change Tl+ flux (R275C/beta1) 0.207 | log fold change Tl+ flux (R275C/beta4) 0.129
11200: cell count [10, 19]
1: normalised cell number [7, 13]
101% and 64.7% and 0.245%: viability [1]
inactive: parasite load remaining [1] 36.5% and 51.1% and -0.135% | fluorescence ratio [2] 0.96 and 0.95 | inhibition [3] 1.19% and -5.46% | inhibition [4] 2.98% and -4.33% | fluorescence ratio [5] 0.93 and 0.89 | mean signal [6] 220 | red/green cell ratio (normalised) [7] 0.93 | fold change [10, 16] 0.93 | log fold change Tl+ flux (F380Y) -0.075 | log fold change Tl+ flux (F380Y/beta1) -0.085 | log fold change Tl+ flux (F380Y/beta2Delta) 0.0364 | log fold change Tl+ flux (F380Y/beta4) -0.0361 | log fold change Tl+ flux [9] 0.0212 | log fold change Tl+ flux (R275C) 0.0449 | log fold change Tl+ flux (R275C/beta2Delta) 0.066 | log fold change Tl+ flux (R275C/Slo1WT/beta2) 0.0145
1.07: normalised cell number [7, 12]
10400: cell count [10, 18]
4.69: fold change [10, 17]

CCCCN1CCCC1CNC(=O)c1cc(C#N)c2ccccc2c1OC (centres undefined)
0.846 and 1.44: fold change [10, 17]
10400 and 9080: cell count [10, 19]
inactive: parasite load remaining [1] 35.8% | fluorescence ratio [2] 0.93 | inhibition [3] -0.22% | inhibition [4] 2.76% | fluorescence ratio [5] 0.91 | mean signal [6] 308 | fold change [10, 16] 0.818 and 0.935 | log fold change Tl+ flux [9] -0.0355 | log fold change Tl+ flux (R275C) -0.0841 | log fold change Tl+ flux (R275C/beta1) -0.0222 | log fold change Tl+ flux (R275C/beta2Delta) -0.085 | log fold change Tl+ flux (R275C/beta4) -0.0283 | log fold change Tl+ flux (R275C/Slo1WT/beta2) -0.00509
active: log fold change Tl+ flux (F380Y) -0.12 | log fold change Tl+ flux (F380Y/beta1) -0.109 | log fold change Tl+ flux (F380Y/beta2Delta) -0.243 | log fold change Tl+ flux (F380Y/beta4) -0.221
8480 and 8490: cell count [10, 18]
66.3%: viability [1]

CC(CCCCC(=O)Nc1ccc(C(F)(F)F)cc1)NCCc1cnc[nH]1 (centres undefined)
1.55 and 0.779: fold change [10, 17]
67%: viability [1]
8900 and 8240: cell count [10, 18]
inactive: parasite load remaining [1] 54.5% | fluorescence ratio [2] 0.96 | inhibition [3] -8.95% | inhibition [4] -4.33% | fluorescence ratio [5] 0.92 | mean signal [6] 233 | fold change [10, 16] 0.859 and 0.909 | log fold change Tl+ flux (F380Y) 0.0425 | log fold change Tl+ flux (F380Y/beta1) 0.0554 | log fold change Tl+ flux (F380Y/beta2Delta) -0.00659 | log fold change Tl+ flux (F380Y/beta4) -0.0291 | log fold change Tl+ flux [9] 0.0127 | log fold change Tl+ flux (R275C) -0.0675 | log fold change Tl+ flux (R275C/beta1) 0.0449 | log fold change Tl+ flux (R275C/beta2Delta) 0.0193 | log fold change Tl+ flux (R275C/beta4) 0.0332 | log fold change Tl+ flux (R275C/Slo1WT/beta2) 0.00571
10400 and 9060: cell count [10, 19]

O=C(c1ccc(OCCN2CCCCC2)cc1)c1c(-c2ccc(O)cc2)sc2cc(O)ccc12
0.306 and -0.238 and 0.0318: z-score [8, 15]
0.9: normalised cell number [7, 12]
0.93: normalised cell number [7, 13]
active: fluorescence ratio [5] 0.8 | viability ([11]; at 0.00122 µM, OCI-P5x cells, with rucaparib 20 µM, 100% = cells with rucaparib alone) 97.6% | viability ([11]; at 0.00488 µM, OCI-P5x cells, with rucaparib 20 µM, 100% = cells with rucaparib alone) 79.4% | viability ([11]; at 0.00488 µM, OCI-P5x cells, without rucaparib) 94.8% | viability ([11]; at 0.0195 µM, OCI-P5x cells, with rucaparib 20 µM, 100% = cells with rucaparib alone) 90% | viability ([11]; at 0.0195 µM, OCI-P5x cells, without rucaparib) 94.3% | viability ([11]; at 1.25 µM, OCI-P5x cells, with rucaparib 20 µM, 100% = cells with rucaparib alone) 89.1% | viability ([11]; at 5 µM, OCI-P5x cells, with rucaparib 20 µM, 100% = cells with rucaparib alone) 40% | viability ([11]; at 5 µM, OCI-P5x cells, without rucaparib) 63.8%
inactive: fluorescence ratio [2] 1.04 | inhibition [3] -7.73% | inhibition [4] 4.1% | mean signal [6] 205 | red/green cell ratio (normalised) [7] 1.03 | z-score [8, 14] -0.537 and -0.644 and -0.85 | viability ([11]; at 0.000305 µM, OCI-C5x cells, with rucaparib 10 µM, 100% = cells with rucaparib alone) 108% | viability ([11]; at 0.000305 µM, OCI-C5x cells, without rucaparib) 112% | viability ([11]; at 0.000305 µM, OCI-P5x cells, with rucaparib 20 µM, 100% = cells with rucaparib alone) 101% | viability ([11]; at 0.000305 µM, OCI-P5x cells, without rucaparib) 110% | viability ([11]; at 0.00122 µM, OCI-C5x cells, with rucaparib 10 µM, 100% = cells with rucaparib alone) 116% | viability ([11]; at 0.00122 µM, OCI-C5x cells, without rucaparib) 116% | viability ([11]; at 0.00122 µM, OCI-P5x cells, without rucaparib) 103% | viability ([11]; at 0.00488 µM, OCI-C5x cells, with rucaparib 10 µM, 100% = cells with rucaparib alone) 131% | viability ([11]; at 0.00488 µM, OCI-C5x cells, without rucaparib) 107% | viability ([11]; at 0.0195 µM, OCI-C5x cells, with rucaparib 10 µM, 100% = cells with rucaparib alone) 113% | viability ([11]; at 0.0195 µM, OCI-C5x cells, without rucaparib) 110% | viability ([11]; at 0.0781 µM, OCI-C5x cells, with rucaparib 10 µM, 100% = cells with rucaparib alone) 121% | viability ([11]; at 0.0781 µM, OCI-C5x cells, without rucaparib) 107% | viability ([11]; at 0.0781 µM, OCI-P5x cells, with rucaparib 20 µM, 100% = cells with rucaparib alone) 118% | viability ([11]; at 0.0781 µM, OCI-P5x cells, without rucaparib) 125% | viability ([11]; at 0.313 µM, OCI-C5x cells, with rucaparib 10 µM, 100% = cells with rucaparib alone) 114% | viability ([11]; at 0.313 µM, OCI-C5x cells, without rucaparib) 118% | viability ([11]; at 0.313 µM, OCI-P5x cells, with rucaparib 20 µM, 100% = cells with rucaparib alone) 105% | viability ([11]; at 0.313 µM, OCI-P5x cells, without rucaparib) 104% | viability ([11]; at 1.25 µM, OCI-C5x cells, with rucaparib 10 µM, 100% = cells with rucaparib alone) 134% | viability ([11]; at 1.25 µM, OCI-C5x cells, without rucaparib) 117% | viability ([11]; at 1.25 µM, OCI-P5x cells, without rucaparib) 101% | viability ([11]; at 5 µM, OCI-C5x cells, with rucaparib 10 µM, 100% = cells with rucaparib alone) 124% | viability ([11]; at 5 µM, OCI-C5x cells, without rucaparib) 109% | log fold change Tl+ flux (F380Y) 0.0852 | log fold change Tl+ flux (F380Y/beta1) 0.00638 | log fold change Tl+ flux (F380Y/beta2Delta) 0.0463 | log fold change Tl+ flux (F380Y/beta4) 0.0721 | log fold change Tl+ flux [9] -0.00263 | log fold change Tl+ flux (R275C) 0.0285 | log fold change Tl+ flux (R275C/beta1) 0.00107 | log fold change Tl+ flux (R275C/beta2Delta) 0.0378 | log fold change Tl+ flux (R275C/beta4) 0.0617 | log fold change Tl+ flux (R275C/Slo1WT/beta2) -0.0543

CC(Cc1ccc(O)c(O)c1)(NN)C(=O)O (centres undefined)
1.1: normalised cell number [7, 12]
10100 and 12600: cell count [10, 19]
1.3: normalised cell number [7, 13]
97.1% and 84.8%: viability [1]
inactive: parasite load remaining [1] 41.4% and 31.2% | fluorescence ratio [2] 1.04 | inhibition [3] -2.27% | inhibition [4] -0.48% | fluorescence ratio [5] 1.05 | mean signal [6] 254 | red/green cell ratio (normalised) [7] 1.18 | fold change [10, 16] 0.911 and 0.909 | log fold change Tl+ flux (F380Y) -0.0414 | log fold change Tl+ flux (F380Y/beta1) 0.04 | log fold change Tl+ flux (F380Y/beta2Delta) 0.0399 | log fold change Tl+ flux (F380Y/beta4) 0.0475 | log fold change Tl+ flux [9] 0.00594 | log fold change Tl+ flux (R275C/beta1) 0.024 | log fold change Tl+ flux (R275C/beta2Delta) 0.0162 | log fold change Tl+ flux (R275C/beta4) -0.024 | log fold change Tl+ flux (R275C/Slo1WT/beta2) -0.00513
2.2 and 3.05: fold change [10, 17]
9190 and 11400: cell count [10, 18]
active: log fold change Tl+ flux (R275C) 0.0956

Reference: PubChem BioAssay
